Measured values as given in PubChem BioAssay.
The source made the active and inactive calls.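 How the source made its calls, unless noted: active means z-score of at least 1.8 in each of two replicates, scored against plate mean and spread of sample wells; inactive means the rest.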

What was measured:
[1] = tested on: Aerobactin synthetase IucA (Klebsiella pneumoniae); assay: IucA aerobactin synthetase inhibitors, biochemical, Tocris library, absorbance (AID 1345561; call rule not given here;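 further: 100% = enzyme without compound and 0% = no enzyme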); settings: purified IucA enzyme assay, absorbance (OD) read-out; stronger effect = lower value;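 tested at 8 µM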
[2] = sensitizers of A549 cells to miR-34 induction, primary screen, imaging, A549 dox-inducible miR-34, nuclei and caspase counts (AID 1347080;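 active means compounds whose cell count with miR-34 switched on is under 0.7 times the count with it off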); settings: A549 miR-34 inducible, Hoechst nuclei count, 48 h
[3] = viability rescue of complex I mutant cybrids, primary screen, cell-based, galactose medium, ATP luminescence (AID 1645843); settings: complex I mutant cybrid cells, 72 h, stronger effect = higher value;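 further: positive z means more ATP and so rescue of galactose-driven cybrid death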
[4] = stronger effect = lower value, cell number ratio, induced over uninduced
[5] = measured here: relative caspase fold change +Dox/-Dox
[6] = measured here: total cells with miR-34 induction, stronger effect = lower value
[7] = measured here: total cells without miR-34 induction

| Compound | remaining activity [1] | fold change [2, 4] | fold change [2, 5] | cell count [2, 6] | cell count [2, 7] | z-score [3] |
| --- | --- | --- | --- | --- | --- | --- |
| COc1cc(OC)c(C(=O)CCCCN2CCC3(CC2)NC(=O)NC3=O)cc1NS(=O)(=O)c1ccc(C(F)(F)F)cc1 | 118% (inactive) | 0.962 (inactive) | 0.689 | 8560 | 8900 | -0.165 (inactive) |
| NC(=NC1C2CC3CC(C2)CC1C3)Nc1ccc(I)cc1 (stereo unspecified) | 126% (inactive) | 1.12 (inactive) | 0.649 | 2830 | 2540 | -0.39 (inactive) |
| NC(C(=O)O)c1ccc(C(=O)O)c(C(=O)O)c1 (stereo unspecified) | 109% (inactive) | 0.922 (inactive) | 0.667 | 8080 | 8760 | 0.13 (inactive) |
| Cc1ccc2c(=O)c3ccccc3n(CCCN)c2c1C | 96.6% (inactive) | 1.17 (inactive) | 1.36 | 2370 | 2020 | -0.58 (inactive) |
| Cc1cc(C)c(S(=O)(=O)Nc2ccccc2C(F)(F)F)c(C)c1 | 96.1% (inactive) | 0.879 (inactive) | 0.932 | 6450 | 7330 | 1.2 (inactive) |
| CC1(C)CCC(C)(C)c2cc(C3(c4ccc(C(=O)O)cc4)OCCO3)ccc21 | 106% (inactive) | 0.895 (inactive) | 2.19 | 8580 | 9580 | 0.95 (inactive) |
| CCOC(=O)NC[C@H](Cc1ccc(OCCc2nc(-c3ccccc3)oc2C)cc1)N/C(C)=C\C(=O)c1ccc(C(F)(F)F)cc1 | 105% (inactive) | 1.05 (inactive) | 1.05 | 5130 | 4910 | -0.305 (inactive) |
| BrC1C(Br)C(Br)C(Br)C(Br)C1Br (stereo unspecified) | 107% (inactive) | 1.04 (inactive) | 1.17 | 7970 | 7680 | -0.62 (inactive) |
| C=CCNC(=O)c1cc([N+](=O)[O-])cc2c(=O)[nH]c(Nc3ccc(Cl)c(Cl)c3)nc12 | 116% (inactive) | 0.926 (inactive) | 0.827 | 8840 | 9550 | -0.09 (inactive) |
| CN(Cc1ccccc1)C(=O)[C@H](Cc1ccc2ccccc2c1)NC(=O)[C@@H]1CCCN1C(=O)Nc1ccccc1[N+](=O)[O-] | 123% (inactive) | 0.972 (inactive) | 1.17 | 5700 | 5860 | 1.83 (active) |
| CC(C)(C)c1cc(C(=O)/C=C/c2ccc(C(=O)O)cc2)cc(C(C)(C)C)c1 | 108% (inactive) | 1.11 (inactive) | 1.56 | 1370 | 1240 | -0.69 (inactive) |
| NS(=O)(=O)c1nn2cc(-c3ccccc3)nc2s1 | 99.1% (inactive) | 1.09 (inactive) | 0.795 | 4960 | 4530 | -0.585 (inactive) |
| O=Nc1ccc(O)c2ncccc12 | 118% (inactive) | 1.09 (inactive) | 1.32 | 2920 | 2670 | -1.02 (inactive) |
| CCCCn1c(=O)c2[nH]c(C34CC5CC(CC3C5)C4)nc2n(CCCO)c1=O | 106% (inactive) | 1.02 (inactive) | 1.81 | 5180 | 5060 | 0.41 (inactive) |
| CCc1cc(C(C)=O)c(O)cc1OCCCCCC(C)(C)c1nn[nH]n1 | 116% (inactive) | 0.891 (inactive) | 1.51 | 7060 | 7920 | -0.21 (inactive) |
| C[C@@H](NCc1cc(Br)cc2[nH]c(=O)c(=O)[nH]c12)P(=O)(O)O | 104% (inactive) | 0.887 (inactive) | 1.3 | 8900 | 10000 | -0.07 (inactive) |
| COc1ccc(-n2[nH]c3c4c(ncc3c2=O)CCCCC4)cc1 | 115% (inactive) | 0.906 (inactive) | 1.8 | 8550 | 9440 | 2.12 (active) |
| CN1c2cc3c(cc2N=C(c2ccc(C(=O)O)cc2)c2ccccc21)C(C)(C)CCC3(C)C | 106% (inactive) | 0.924 (inactive) | 2 | 7660 | 8280 | -0.495 (inactive) |
| COc1cccc(CCc2ccccc2OCC[C@@H]2C[C@@H](O)CN2C)c1 | 109% (inactive) | 1.04 (inactive) | 0.632 | 7340 | 7050 | -0.705 (inactive) |
| C1CCC2(CC1)CCNCC2 | 105% (inactive) | 0.955 (inactive) | 1.56 | 9280 | 9730 | 0.34 (inactive) |
| Cc1c(C(=O)NN2CCOCC2)nn(-c2ccc(Cl)cc2Cl)c1-c1ccc(I)cc1 | 115% (inactive) | 0.846 (inactive) | 0.864 | 8280 | 9790 | -0.285 (inactive) |
| CC[C@]1(O)C[C@H]2CN(CCc3c([nH]c4ccccc34)[C@@](C(=O)OC)(c3cc4c(cc3OC)N(C)[C@H]3[C@@](O)(C(=O)OC)[C@H](OC(C)=O)[C@]5(CC)C=CCN6CC[C@]43[C@@H]65)C2)C1 | 123% (inactive) | 1.06 (inactive) | 0.382 | 1570 | 1480 | -0.65 (inactive) |
| COCCNC(=O)COc1ccc(OCCNC[C@@H](O)COc2ccccc2)cc1 | 95.4% (inactive) | 0.88 (inactive) | 0.916 | 8400 | 9540 | 0.13 (inactive) |
| c1cc2c(cc1C1CCCCC1)c1c3n2CCNC3CCC1 (stereo unspecified) | 102% (inactive) | 1.06 (inactive) | 1.07 | 430 | 406 | -1.23 (inactive) |
| O=C1C=CC(=O)C2=C1C1c3ccccc3C2c2ccccc21 | 104% (inactive) | 0.889 (inactive) | 1.44 | 6130 | 6900 | -0.705 (inactive) |
| C[C@@]1(O)[C@H](O)[C@@H](CO)O[C@H]1n1cnc2c(NC3CCCC3)nc(Cl)nc21 | 118% (inactive) | 1.01 (inactive) | 1.12 | 7690 | 7600 | 0.755 (inactive) |
